The values below come from PubChem BioAssay (NCI).

SMILES strings stand for the structures. About 83,000 compounds went through this panel and 20% of them were active in at least one assay; those are over-represented in the sample as a whole.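 Each cell line was grown in a 96-well plate and treated with one concentration of compound for 48 hours. Values below 10 were considered active.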 A number with no mark means an inactive call. Activity calls are given as the source filed them. *1 amine or outer side, *2 acyl side, *3 side chain or, on linkers, in order; H or OH if unused. Where a SMILES comes first, the peptide text is derived from it. [ ]: non-standard residue; d: D form. The star is where a group is joined. X5 = CCC(=O)CC1CC(C)CC(C(=O)[*:2])N1[*:1]; X4 = CCCCCCCCC(C)C(=O)*; Aib = CC(C)(N)C(=O)O; X6 = CC(CN(C)CCO)N*

The subject of the assay is HOP-62 NSCLC. Kind of assay: NCI-60 one-dose screen, 48 h (100 = growth as untreated, 0 = no growth, -100 = all killed). The following applies: 10 µM unless noted. Here is the method:
Growth inhibition of the HOP-62 human Non-Small Cell Lung tumor cell line is measured as a screen for anti-cancer activity. Cells are grown in 96 well plates and exposed to the test compound for 48 hours. Compounds are tested at a single concentration, which is 10^-5 M for most compounds. The reported endpoint is percent growth (GI% or GIPRCNT), where numbers from 0 - 100% represent growth inhibition, and numbers from -100% - 0 represent cell death. For example, a value of 40 represents 60% growth inhibition. A value of 0 means no net growth occurred over the course of the experiment. A value of -40 indicates 40% of cells at the beginning of the experiment died by the end of the experiment. A value of -100 means all cells are dead at the end of the experiment.
NCI-60 Human Tumor Cell Lines Screen was performed using the standard one-dose NCI protocol, which is described in more detail at https://dtp.cancer.gov/discovery_development/nci-60/default.htm.
Compounds with GIPRCNT values below 10 were considered active. Activity score was based on GIPRCNT using the following formula: […]
Score is 0 for GIPRCNT values of 100 or above, 50 for GIPRCNT values of 0, and 100 for GIPRCNT values of -100.
Regarding `CCCCC(CCc1ccc([N+](=O)[O-])cc1)(C(C)=O)C(=O)OCC` (stereo not given), the growth is 102%.
Regarding `CC1CC(C)(C)OB(OC(C)CC(C)(C)OB2OC(C)CC(C)(C)O2)O1` (stereo not given), the growth was 91.6%.
As for `CC(=O)c1c(O)c(C)c(O)c2c1OC1=CC(=O)C(C(C)=O)C(=O)C12C` (stereo not given), the growth was 74.3%.
As to `CCOC(=O)c1cc(CC)sc1NC(=O)CC(C)=O`, the growth was 73%.
Regarding `NC(=S)Nc1ccc2c(c1)Cc1ccccc1-2`, the growth is 84.2%.
With `Cn1ccc(=Nc2ccc(NC(=O)c3ccc(N=c4ccn(C)c5ccc([N+](=O)[O-])cc45)cc3)cc2)cc1` the figure was 52.6%.
With `COc1c(C)c2c(c(O)c1C/C=C(\C)CCC(=O)O)C(=O)OC2` the figure was 46.6%; with `COc1ccc(C(OCC2OC(n3ccc(NC(=O)c4ccccc4)nc3=O)C(O)C2O)(c2ccccc2)c2ccccc2)cc1` (stereo not given), 85.3%.
Take `CCN(CC)CCNC(Cc1ccccc1)c1ccc(OCc2ccccc2)cc1` (stereo not given): the growth is 92.8%.
Regarding `CCc1cccc(CC)c1N1C(=O)C=CC1=O`, the growth was 83.7%.
Take `COc1cc(/C=C/C(=O)CC(=O)/C=C/c2ccc(O)c(OC)c2)ccc1O`: the growth is 40.9%.
With `Nc1nc2ncc(CNc3ccc(C(=O)NC(CCC(=O)NC(CCC(=O)NC(CCC(=O)NC(CCC(=O)NC(CCC(=O)O)C(=O)O)C(=O)O)C(=O)O)C(=O)O)C(=O)O)cc3)nc2c(=O)[nH]1` (stereo not given) the figure was 100%.
Take `CCOC(=O)C1(C)CCCC1N` (stereo not given): the growth is 109%.
For `O=[n+]1c2ccccc2n([O-])c2cc(Cl)ccc21`, the growth is 77.4%.
In the case of `O=C1C=CC(=O)N1c1ccc(O)cc1`, the growth is 104%.
Consider `CCOC(=O)NC(/C=C/c1ccccc1)NC(=O)OCC`, for which the growth was 100%.
Consider `CC1(O)CCCCCC1`, for which the growth is 87.7%.
Turning to `CCN(CC)c1ccc(/C=C\C(=O)c2ccc(NC(C)=O)cc2)cc1`, the growth is 56.2%.
As to `CCCCCCCCCCCC[S+](C)CC(=O)[O-]` (stereo not given), the growth was 38.7%.
Next, `CCCCCCN(CCCCCC)CCCNc1nccc2ccccc12`: 64.3%; `Cc1ccccc1N=C(N)Nc1ccccc1C` (tested in a mixture with another compound): 84.7%.
Next, `OC(c1cc(-c2ccc(Cl)cc2)nc2c(Cl)cccc12)C1CCCCN1` (stereo not given): -92.2% (active); `Nc1cccc2cccc([N+](=O)[O-])c12`: 97.8%; `N#Cc1c2ccccc2nc2ccccc12`: 108%.
For the compound `Oc1c(C(Nc2ccccc2)c2ccccc2)ccc2cccnc12` (stereo not given), the growth is 24.1%.
For `Cc1cc(I)nc2ccccc12`, the growth was 105%.
For the compound `CC(=O)c1ccc2c(c1)CCc1ccccc1-2`, the growth was 88.5%.
`O=[N+]([O-])CC(O)c1ccccc1` (stereo not given): the growth is 100%.
On to `CCCCCCCCC(C)C(=O)N1CCCC1C(=O)N1C(CC(=O)CC)CC(C)CC1C(=O)NC(C)C(=O)NC(C)(C)C(=O)NC(C)(C)C(=O)NC(C(=O)NC(C)C(=O)NC(C)(C)C(=O)NC(C)(C)C(=O)NC(C)CN(C)CCO)C(C)CC` (stereo not given) (X4-P[X5]A[Aib][Aib]IA[Aib][Aib]-X6; configuration not given here), for which the growth is -81.5% (active).
Turning to `O=C(c1ccccc1)N(CCCl)C(=O)N(CCCl)C(=O)c1ccccc1`, the growth is 91.5%.
For `Oc1ccc(Br)cc1Sc1cc(Br)ccc1O`, the growth was 84.7%.
`CC(C)(C)c1ccc(O)c(-c2ccccc2)c1`: the growth is 112%.
Consider `CN1CCC(c2ccccc2)(c2ccccc2)C(=O)C1`, for which the growth was 107%.
`O=C(NNc1ccccc1)OCc1ccccc1`: the growth was 100%.
Consider `N#CC(I)CS(=O)(=O)c1ccccc1` (stereo not given), for which the growth is 98.6%.
With `O=C(c1ccccc1)C(Br)C(Br)c1ccccc1` (stereo not given), the growth is 103%.
Consider `COC(=O)[C@]1(C)CCC[C@]2(C)c3ccc(C(C)C)cc3C(=O)[C@@H](Br)[C@@H]12`, for which the growth is 94.3%.
Regarding `CCOC(=O)/C(=C\c1ccc2ccccc2c1)P(=O)(OCC)OCC`, the growth was 40.6%.
As to `OC(CSc1ccccc1)CN1CCN(c2ccc(Cl)cc2)CC1` (stereo not given), the growth was 98.3%.
Regarding `S=C(SSC(=S)N1CCOCC1)N1CCOCC1`, the growth was 104%.
